Reference: PubChem BioAssay (EPA / NIEHS)
Records with an inconclusive call do not appear. The source made the active and inactive calls. The calls were made as follows, unless noted: active = hit-call score of the fitted dose curve at least 0.9, where 1 is the maximum; inactive = score below 0.9.

Experiments:
[1] = biological target: Nuclear respiratory factor 1 (Homo sapiens) (UniProt Q16656); assay: ATG_NRF1_CIS: Attagene CIS-FACTORIAL HepG2 Assay for human Nuclear Respiratory Factor 1 (NRF1) Orphan Gene (AID 2282987); settings: HepG2 NRF1 cis-element reporter, Attagene multiplex; actives raise or lower the signal
Chain of Nuclear respiratory factor 1 (Homo sapiens) (Q16656 whole entry, looked up): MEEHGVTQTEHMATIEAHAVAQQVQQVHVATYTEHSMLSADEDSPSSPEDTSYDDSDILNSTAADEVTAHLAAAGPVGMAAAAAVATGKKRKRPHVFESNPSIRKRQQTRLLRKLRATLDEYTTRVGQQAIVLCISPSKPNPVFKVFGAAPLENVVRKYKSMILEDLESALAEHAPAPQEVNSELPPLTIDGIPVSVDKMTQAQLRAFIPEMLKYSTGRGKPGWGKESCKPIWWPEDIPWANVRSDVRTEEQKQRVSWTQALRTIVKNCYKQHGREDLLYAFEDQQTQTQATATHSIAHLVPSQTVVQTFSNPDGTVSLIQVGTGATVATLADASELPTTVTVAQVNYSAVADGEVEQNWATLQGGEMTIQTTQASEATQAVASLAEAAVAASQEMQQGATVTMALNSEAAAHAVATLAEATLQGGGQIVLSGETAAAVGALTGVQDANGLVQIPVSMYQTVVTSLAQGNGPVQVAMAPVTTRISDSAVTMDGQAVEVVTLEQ
Summary of the method: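 Endogenous NRF1-driven reporter transcription measured in transiently transfected human HepG2 liver cells. Readout: reporter mRNA by RT-PCR and capillary electrophoresis with fluorescence detection, 24 h post-dosing. Gain or loss of signal fitted relative to DMSO baseline.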

[2] = ATG_NFI_CIS: Attagene CIS-FACTORIAL HepG2 Assay for human Nuclear Factor I (NFI) (AID 2282989); settings: HepG2 cis-regulatory reporter, NFI response element transcription; actives raise or lower the signal
Summary of the method: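 HepG2, transient MRTU, 24 h exposure; RNA→cDNA→PCR→FAM label→HpaI→CE fluorescence. Bidirectional fit, DMSO = baseline.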

[3] = biological target: Myc proto-oncogene protein (Homo sapiens) (UniProt P01106); assay: ATG_Myc_CIS: Attagene CIS-FACTORIAL HepG2 Assay for human Myelocytomatosis (Myc) Proto-Oncogene Transcription Factor (AID 2282990); settings: HepG2, Attagene cis-reporter transcription factor activity; actives raise or lower the signal
Chain of Myc proto-oncogene protein (Homo sapiens) (P01106 whole entry, looked up, the tested form may be a part): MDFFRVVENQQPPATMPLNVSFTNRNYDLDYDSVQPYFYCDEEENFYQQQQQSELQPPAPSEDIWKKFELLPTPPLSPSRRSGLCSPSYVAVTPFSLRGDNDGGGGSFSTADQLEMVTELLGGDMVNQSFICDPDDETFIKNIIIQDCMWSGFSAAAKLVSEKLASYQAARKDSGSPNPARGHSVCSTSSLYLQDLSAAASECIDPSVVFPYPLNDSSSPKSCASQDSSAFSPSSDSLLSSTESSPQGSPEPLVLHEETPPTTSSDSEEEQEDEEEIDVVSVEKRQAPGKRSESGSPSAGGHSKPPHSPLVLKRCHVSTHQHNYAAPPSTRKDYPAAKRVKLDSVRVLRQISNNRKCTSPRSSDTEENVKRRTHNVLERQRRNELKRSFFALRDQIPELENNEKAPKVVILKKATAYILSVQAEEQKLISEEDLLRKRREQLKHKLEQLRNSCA
Summary of the method: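 After 24 h chemical treatment of HepG2 cells carrying multiplexed cis-regulated reporter constructs, reporter transcripts quantified by RT-PCR and capillary electrophoresis of fluorescent fragments. Gain or loss fitted against DMSO baseline.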

[4] = ATG_NRF2_ARE_CIS: Attagene CIS-FACTORIAL HepG2 Assay for human Nuclear Factor Erythroid 2 Related Factor 2 (NFR2) response to Antioxidant Response Elements (ARE) (AID 2282992); settings: HepG2 Attagene ARE/NRF2 reporter, transcription factor activity; actives raise or lower the signal
Summary of the method: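 Endogenous transcription factor activity in human liver HepG2 cells is tracked via a cis-element-driven reporter within a multiplexed set. mRNA induction is read by RT-PCR and capillary electrophoresis after 24 h, with DMSO as baseline.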

[5] = ATG_Oct_MLP_CIS: Attagene CIS-FACTORIAL HepG2 Assay for human Octamer-Binding Transcription Factor (Oct) (AID 2282993); settings: HepG2 Attagene cis-factorial Oct reporter, mRNA; actives raise or lower the signal
Summary of the method: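 Multiplexed cis-reporter assay in human liver HepG2 cells, 24 h incubation. Reporter RNA amplified and labelled, then resolved by capillary electrophoresis; DMSO serves as negative control and baseline.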

[6] = biological target: Cellular tumor antigen p53 (Homo sapiens) (UniProt P04637); assay: ATG_p53_CIS: Attagene CIS-FACTORIAL HepG2 Assay for human p53 Transcription Factor (AID 2282994); settings: HepG2 p53 cis-element reporter, Attagene mRNA; actives raise or lower the signal
Chain of Cellular tumor antigen p53 (Homo sapiens) (P04637 whole entry, looked up, the tested form may be a part): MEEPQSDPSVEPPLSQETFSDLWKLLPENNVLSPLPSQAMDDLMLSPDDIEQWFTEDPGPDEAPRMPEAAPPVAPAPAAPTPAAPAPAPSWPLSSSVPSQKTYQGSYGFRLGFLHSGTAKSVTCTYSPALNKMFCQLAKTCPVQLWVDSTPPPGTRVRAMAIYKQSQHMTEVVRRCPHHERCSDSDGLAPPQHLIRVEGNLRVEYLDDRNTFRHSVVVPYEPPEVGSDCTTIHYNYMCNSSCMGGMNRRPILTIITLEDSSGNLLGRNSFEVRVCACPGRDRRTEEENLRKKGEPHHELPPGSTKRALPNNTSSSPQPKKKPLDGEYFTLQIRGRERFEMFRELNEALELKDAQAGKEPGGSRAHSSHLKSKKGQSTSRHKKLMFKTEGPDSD
Summary of the method: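 Steps: transfect HepG2 with multiplexed cis reporter constructs; dose chemicals 24 h; extract RNA, reverse-transcribe, PCR-amplify reporter sequences; FAM-label, HpaI-digest, resolve fragments by CE. Activity fitted both directions relative to DMSO.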

[7] = BSK_3C_TissueFactor: BioMAP Diversity Plus: 3C Assay for Tissue Factor Biomarker Activity (AID 2282997); settings: BioMAP 3C HUVEC, tissue factor biomarker readout; actives raise or lower the signal
Summary of the method: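 Tissue Factor measured by ELISA, 24 h after treatment of primary HUVEC in the BioMAP 3C setting.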

[8] = BSK_3C_uPAR: BioMAP Diversity Plus: 3C Assay for Urokinase-type plasminogen activator receptor (uPAR) Biomarker Activity (AID 2282998); settings: BioMAP 3C HUVEC, uPAR biomarker ELISA; actives raise or lower the signal
Summary of the method: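 Dose primary human umbilical vein endothelial cells, incubate 24 h, measure cell-surface uPAR by ELISA, then fit the signal in both directions against the DMSO negative control.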

[9] = BSK_3C_VCAM1: BioMAP Diversity Plus: 3C Assay for Vascular cell adhesion molecule 1 (VCAM1) Biomarker Activity (AID 2282999); settings: BioMAP 3C HUVEC, VCAM1 ELISA, cytokine-stimulated; actives raise or lower the signal
Summary of the method: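 Activity fitted in both directions relative to DMSO, with ELISA measurement of the surface marker on primary HUVEC (3C) at 24 h post-treatment; parallel SRB staining (0.1% SRB, TCA-fixed, 560 nm) flagged overt cytotoxicity.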

[10] = BSK_4H_Eotaxin3: BioMAP Diversity Plus: 4H Assay for Eotaxin 3 Biomarker Activity (AID 2283000); settings: primary human endothelial cells (HUVEC); actives raise or lower the signal;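 also: CCL26 protein level quantified by ELISA in parallel with SRB cytotoxicity check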
Summary of the method: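 Eotaxin-3 (CCL26) levels were measured by ELISA in HUVEC primary cultures 24 h post-dosing. Gain or loss of signal was fitted in both directions, with DMSO serving as baseline and negative control.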

[11] = biological target: human Peroxisome Proliferator-activated Receptor alpha (PPARa), PPARA (gene 5465) (UniProt Q07869); assay: ATG_PPARa_TRANS: Attagene TRANS-FACTORIAL HepG2 Assay for human Peroxisome Proliferator-activated Receptor alpha (PPARa) (AID 2283001; active = hit-call score of the fitted dose curve at least 0.9, where 1 is the maximum)
Chain of human Peroxisome Proliferator-activated Receptor alpha (PPARa), PPARA (gene 5465) (Q07869 whole entry, looked up, the tested form may be a part): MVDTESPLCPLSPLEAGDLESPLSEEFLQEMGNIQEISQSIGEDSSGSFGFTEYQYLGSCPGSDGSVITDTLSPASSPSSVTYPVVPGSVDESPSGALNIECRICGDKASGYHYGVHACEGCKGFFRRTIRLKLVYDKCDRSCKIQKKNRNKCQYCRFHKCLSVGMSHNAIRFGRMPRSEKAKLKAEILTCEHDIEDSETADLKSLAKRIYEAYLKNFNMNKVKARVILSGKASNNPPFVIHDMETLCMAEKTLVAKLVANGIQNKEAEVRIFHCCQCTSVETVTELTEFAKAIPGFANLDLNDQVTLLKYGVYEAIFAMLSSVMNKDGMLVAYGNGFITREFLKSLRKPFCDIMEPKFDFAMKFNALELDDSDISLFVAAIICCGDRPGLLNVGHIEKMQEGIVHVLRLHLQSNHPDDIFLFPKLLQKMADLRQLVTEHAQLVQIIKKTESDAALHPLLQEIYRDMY
Summary of the method: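 Transfected HepG2 cells treated with test chemical for 24 h. RNA isolated, reverse-transcribed with oligo(dT), PCR-amplified, FAM-labelled and HpaI-digested. Fragments sized by capillary electrophoresis; gain-of-signal fit relative to DMSO.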

[12] = biological target: human Peroxisome Proliferator-activated Receptor delta (PPARd), PPARD (gene 5467) (UniProt Q03181); assay: ATG_PPARd_TRANS: Attagene TRANS-FACTORIAL HepG2 Assay for human Peroxisome Proliferator-activated Receptor delta (PPARd) (AID 2283002; active = hit-call score of the fitted dose curve at least 0.9, where 1 is the maximum)
Chain of human Peroxisome Proliferator-activated Receptor delta (PPARd), PPARD (gene 5467) (Q03181 whole entry, looked up, the tested form may be a part): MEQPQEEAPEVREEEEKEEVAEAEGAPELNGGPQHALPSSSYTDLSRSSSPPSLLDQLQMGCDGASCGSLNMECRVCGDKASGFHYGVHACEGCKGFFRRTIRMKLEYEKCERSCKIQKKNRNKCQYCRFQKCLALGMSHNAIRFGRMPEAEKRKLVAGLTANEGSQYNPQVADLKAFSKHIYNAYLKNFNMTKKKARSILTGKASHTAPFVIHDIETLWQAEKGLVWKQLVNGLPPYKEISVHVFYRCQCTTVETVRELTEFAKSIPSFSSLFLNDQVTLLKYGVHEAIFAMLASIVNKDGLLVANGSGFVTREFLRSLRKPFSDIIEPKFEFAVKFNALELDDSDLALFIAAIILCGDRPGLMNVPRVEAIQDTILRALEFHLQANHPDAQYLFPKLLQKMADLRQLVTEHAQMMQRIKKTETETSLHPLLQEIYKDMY
Summary of the method: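 Read-out is induced reporter mRNA, quantified by RT-PCR with fluorescent labelling and capillary electrophoresis after 24 h dosing. Cells are HepG2 transiently carrying multiple GAL4-UAS reporter units driven by exogenous NR-GAL4 chimeras; DMSO serves as baseline.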

[13] = read-out: Intercellular Adhesion Molecule 1 (ICAM1), ICAM1 (gene 3383); assay: BSK_3C_ICAM1: BioMAP Diversity Plus: 3C Assay for Intercellular Adhesion Molecule 1 (ICAM1) Biomarker Activity (AID 2283003); settings: primary human endothelial cells (HUVEC); actives raise or lower the signal
Summary of the method: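 Using DMSO as baseline, bidirectional curve fitting was applied to ICAM-1 ELISA signals from HUVEC in the 3C system, measured 24 h after compound addition.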

[14] = BSK_3C_Proliferation: Cell Proliferation Assessment in the BioMAP Diversity Plus: 3C Assay (AID 2283006); settings: primary human endothelial cells (HUVEC)
Summary of the method: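 Measured here: sulforhodamine B (0.1%) staining of TCA-fixed sub-confluent umbilical vein endothelial cultures 48 h post-dosing, absorbance 560 nm. DMSO served as negative control and baseline; both signal gain and loss were modelled.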

[15] = biological target: Peroxisome proliferator-activated receptor gamma (Homo sapiens) (UniProt P37231); assay: ATG_PPARg_TRANS: Attagene TRANS-FACTORIAL HepG2 Assay for human Peroxisome Proliferator-activated Receptor-gamma (PPARg) (AID 2283007; active = hit-call score of the fitted dose curve at least 0.9, where 1 is the maximum)
Chain of Peroxisome proliferator-activated receptor gamma (Homo sapiens) (P37231 whole entry, looked up, the tested form may be a part): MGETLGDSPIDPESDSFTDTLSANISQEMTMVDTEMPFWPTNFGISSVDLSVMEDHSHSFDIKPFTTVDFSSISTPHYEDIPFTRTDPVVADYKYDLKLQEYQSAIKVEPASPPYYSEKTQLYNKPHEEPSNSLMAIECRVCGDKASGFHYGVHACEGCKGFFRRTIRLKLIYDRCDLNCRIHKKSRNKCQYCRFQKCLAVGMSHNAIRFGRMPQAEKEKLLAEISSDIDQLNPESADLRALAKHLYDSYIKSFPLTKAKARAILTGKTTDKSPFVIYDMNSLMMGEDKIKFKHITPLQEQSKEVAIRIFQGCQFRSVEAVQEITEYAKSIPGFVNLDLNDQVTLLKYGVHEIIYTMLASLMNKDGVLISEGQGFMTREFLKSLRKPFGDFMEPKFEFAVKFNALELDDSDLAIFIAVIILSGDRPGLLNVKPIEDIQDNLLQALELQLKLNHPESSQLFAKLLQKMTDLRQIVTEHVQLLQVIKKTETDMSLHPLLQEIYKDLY
Summary of the method: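 Read-out: reporter mRNA induction, detected by fluorescence after RT-PCR and capillary electrophoresis. Transiently transfected human HepG2 liver cells carrying a chimeric NR-Gal4 construct were dosed for 24 h; activity was fitted upward relative to DMSO.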

[16] = ATG_NF_kB_CIS: Attagene CIS-FACTORIAL HepG2 Assay for human Nuclear Factor Kappa B (NF-kB) (AID 2282991); settings: HepG2 Attagene cis-factorial NF-kB reporter mRNA; actives raise or lower the signal
Summary of the method: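 Read-out: reporter transcript levels quantified by RT-PCR plus capillary electrophoresis of 6-FAM-labelled, HpaI-cut fragments. Transfected HepG2 cells, 24 h compound exposure, endogenous NF-kB-driven cis element; gain or loss scored versus DMSO.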

[17] = biological target: Nuclear receptor subfamily 1 group I member 2 (Homo sapiens) (UniProt O75469); assay: ATG_PXR_TRANS: Attagene TRANS-FACTORIAL HepG2 Assay for human Pregnane X Receptor (PXR) (AID 2283008; active = hit-call score of the fitted dose curve at least 0.9, where 1 is the maximum)
Chain of Nuclear receptor subfamily 1 group I member 2 (Homo sapiens) (O75469 whole entry, looked up, the tested form may be a part): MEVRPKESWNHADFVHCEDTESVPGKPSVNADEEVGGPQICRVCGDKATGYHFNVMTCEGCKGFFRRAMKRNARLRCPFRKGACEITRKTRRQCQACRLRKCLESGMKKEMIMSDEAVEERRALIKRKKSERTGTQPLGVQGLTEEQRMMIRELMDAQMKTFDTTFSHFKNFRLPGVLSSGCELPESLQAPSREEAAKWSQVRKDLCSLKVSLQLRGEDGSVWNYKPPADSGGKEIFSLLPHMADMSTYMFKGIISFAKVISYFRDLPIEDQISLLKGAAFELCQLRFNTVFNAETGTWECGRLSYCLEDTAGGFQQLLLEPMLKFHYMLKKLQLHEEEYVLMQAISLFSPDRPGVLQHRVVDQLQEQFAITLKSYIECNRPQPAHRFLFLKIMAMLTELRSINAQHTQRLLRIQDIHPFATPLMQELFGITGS
Summary of the method: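 HepG2 transfected (FuGene 6) with GAL4-UAS reporter units + PXR-Gal4 chimera; dosed 24 h. Total RNA → oligo(dT) RT → PCR → 6-FAM primer extension → HpaI cut → CE. Gain-of-signal vs DMSO.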

[18] = biological target: human Retinoic Acid Receptor beta (RARb), RARB (gene 5915) (UniProt P10826); assay: ATG_RARb_TRANS: Attagene TRANS-FACTORIAL HepG2 Assay for human Retinoic Acid Receptor beta (AID 2283004; active = hit-call score of the fitted dose curve at least 0.9, where 1 is the maximum)
Chain of human Retinoic Acid Receptor beta (RARb), RARB (gene 5915) (P10826 whole entry, looked up, the tested form may be a part): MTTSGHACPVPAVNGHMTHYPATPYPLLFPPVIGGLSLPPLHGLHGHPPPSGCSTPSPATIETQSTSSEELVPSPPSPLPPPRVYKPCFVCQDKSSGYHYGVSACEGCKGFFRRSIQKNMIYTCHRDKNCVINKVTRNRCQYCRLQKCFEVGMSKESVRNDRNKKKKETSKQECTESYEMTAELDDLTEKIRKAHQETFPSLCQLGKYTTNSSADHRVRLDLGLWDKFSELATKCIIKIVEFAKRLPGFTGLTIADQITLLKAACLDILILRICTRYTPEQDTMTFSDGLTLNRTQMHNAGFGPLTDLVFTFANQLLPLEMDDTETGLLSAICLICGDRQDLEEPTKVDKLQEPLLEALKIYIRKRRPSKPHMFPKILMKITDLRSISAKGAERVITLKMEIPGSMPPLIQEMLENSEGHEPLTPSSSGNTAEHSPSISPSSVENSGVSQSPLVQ
Summary of the method: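 HepG2 cells were transiently transfected with GAL4-UAS reporter units that report activity of exogenous chimeric NR-Gal4 proteins, then exposed to compound for 24 h. Reporter mRNA was quantified by RT-PCR with capillary electrophoresis fluorescence, as gain of signal over DMSO.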

[19] = biological target: Retinoic acid receptor alpha (Homo sapiens) (UniProt P10276); assay: ATG_RARa_TRANS: Attagene TRANS-FACTORIAL HepG2 Assay for human Retinoic Acid Receptor alpha (RARa) (AID 2283005; active = hit-call score of the fitted dose curve at least 0.9, where 1 is the maximum)
Chain of Retinoic acid receptor alpha (Homo sapiens) (P10276 whole entry, looked up, the tested form may be a part): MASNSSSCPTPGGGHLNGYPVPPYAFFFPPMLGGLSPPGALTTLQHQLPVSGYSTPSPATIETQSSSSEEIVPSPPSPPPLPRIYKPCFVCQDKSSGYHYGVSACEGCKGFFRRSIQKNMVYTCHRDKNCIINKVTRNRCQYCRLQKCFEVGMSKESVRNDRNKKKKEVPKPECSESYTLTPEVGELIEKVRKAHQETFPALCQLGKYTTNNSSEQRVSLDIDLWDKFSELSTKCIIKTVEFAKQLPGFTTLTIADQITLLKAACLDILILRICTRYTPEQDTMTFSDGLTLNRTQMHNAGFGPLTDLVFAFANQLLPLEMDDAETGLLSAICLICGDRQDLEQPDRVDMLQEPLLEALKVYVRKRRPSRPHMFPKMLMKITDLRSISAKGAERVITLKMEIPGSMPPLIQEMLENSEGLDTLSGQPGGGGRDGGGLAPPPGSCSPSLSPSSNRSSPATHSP
Summary of the method: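 Reporter transcripts, measured by RT-PCR with fluorescent labeling and capillary electrophoresis after 24 h dosing, reflect activity of an exogenous human RARa–GAL4 fusion in transiently transfected HepG2. Fitted for increase relative to DMSO.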

[20] = biological target: human Retinoic Acid Receptor gamma (RARg), RARG (gene 5916) (UniProt P13631); assay: ATG_RARg_TRANS: Attagene TRANS-FACTORIAL HepG2 Assay for human Retinoic Acid Receptor gamma (RARg) (AID 2283009; active = hit-call score of the fitted dose curve at least 0.9, where 1 is the maximum)
Chain of human Retinoic Acid Receptor gamma (RARg), RARG (gene 5916) (P13631 whole entry, looked up, the tested form may be a part): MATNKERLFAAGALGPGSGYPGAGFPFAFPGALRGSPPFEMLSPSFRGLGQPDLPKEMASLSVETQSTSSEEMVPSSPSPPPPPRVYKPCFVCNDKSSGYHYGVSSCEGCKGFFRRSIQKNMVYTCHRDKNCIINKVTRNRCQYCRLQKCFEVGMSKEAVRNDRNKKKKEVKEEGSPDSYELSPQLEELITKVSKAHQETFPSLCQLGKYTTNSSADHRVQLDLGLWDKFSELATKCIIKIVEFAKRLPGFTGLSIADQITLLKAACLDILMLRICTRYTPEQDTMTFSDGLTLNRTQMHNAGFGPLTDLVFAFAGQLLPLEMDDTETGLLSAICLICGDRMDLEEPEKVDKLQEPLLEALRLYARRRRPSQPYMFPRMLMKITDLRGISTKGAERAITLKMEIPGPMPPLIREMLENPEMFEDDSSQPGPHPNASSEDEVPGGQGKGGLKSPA
Summary of the method: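 Gain-of-signal relative to DMSO is reported from fluorescent capillary electrophoresis of RT-PCR reporter products. These came from HepG2 cells expressing transfected RARg-GAL4 chimeras with UAS reporters, harvested 24 h after dosing.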

In the case of `Brc1nc2ccccc2s1`, the outcome [1] was “inactive”, the outcome [2] was “inactive” and the outcome [3] was “inactive”. The AC50 [4] was 23600 nM (active), the outcome [5] was “inactive” and the outcome [6] was “inactive”. For the same molecule, the outcome [7] was “inactive”, the outcome [8] was “inactive” and the outcome [9] was “inactive”. For the same molecule, the outcome [10] was “inactive”, the outcome [11] was “inactive” and the outcome [12] was “inactive”. For the same molecule, the outcome [13] was “inactive”, the outcome [14] was “inactive” and the AC50 [15] was 23500 nM (active).

For `O=S(=O)(O)c1ccc(Cl)cc1`, the outcome [1] was “inactive”, the outcome [2] was “inactive” and the outcome [3] was “inactive”. For the same molecule, the outcome [4] was “inactive”, the outcome [5] was “inactive” and the outcome [6] was “inactive”. For the same molecule, the outcome [12] was “inactive” and the outcome [15] was “inactive”.

In the case of `CCCCCCCCCCCCCC[P+](CCCC)(CCCC)CCCC`, the outcome [1] was “inactive”, the AC50 [2] was 1240 nM (active) and the outcome [3] was “inactive”. The outcome [16] was “inactive”, the AC50 [4] was 719 nM (active) and the AC50 [5] was 903 nM (active). The outcome [11] was “inactive”, the outcome [12] was “inactive” and the outcome [15] was “inactive”. The outcome [17] was “inactive”.

With `CC(C)(C)c1cc(Cc2cc(C(C)(C)C)c(O)c(C(C)(C)C)c2)cc(C(C)(C)C)c1O` the outcome [1] was “inactive”, the outcome [2] was “inactive” and the outcome [3] was “inactive”. The outcome [16] was “inactive”, the outcome [4] was “inactive” and the outcome [5] was “inactive”. For the same molecule, the outcome [18] was “inactive”, the outcome [19] was “inactive” and the outcome [15] was “inactive”. The AC50 [17] was 631 nM (active) and the outcome [20] was “inactive”.

With `Cc1ccc([N+](=O)[O-])c(C)c1` the outcome [1] was “inactive”, the outcome [2] was “inactive” and the outcome [3] was “inactive”. For the same molecule, the outcome [4] was “inactive”, the outcome [5] was “inactive” and the outcome [6] was “inactive”. For the same molecule, the outcome [11] was “inactive”, the outcome [12] was “inactive” and the outcome [15] was “inactive”. For the same molecule, the outcome [17] was “inactive”.

For `CCC/C=C/CO`, the outcome [1] was “inactive”, the outcome [2] was “inactive” and the outcome [3] was “inactive”. For the same molecule, the outcome [4] was “inactive”, the outcome [5] was “inactive” and the outcome [6] was “inactive”. The outcome [11] was “inactive”, the outcome [12] was “inactive” and the outcome [19] was “inactive”. For the same molecule, the outcome [15] was “inactive” and the outcome [17] was “inactive”.
